From PubChem BioAssay (NCI)
This is part of a sample that, as a whole, favours compounds with a hit. Of some 83,000 tested, about 20% had one in any assay.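 96-well plates, one dose, 48 hours. Percent growth reported; active if below 10.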 Active and inactive are the calls of the source.

How the values were obtained:
Assay in all cases: NCI-60 one-dose screen, 48 h (100 = growth as untreated, 0 = no growth, -100 = all killed)
Settings in all cases: 10 µM
SR leukemia = system: SR leukemia
RPMI-8226 leukemia = system: RPMI-8226 leukemia
OVCAR-8 ovarian = system: OVCAR-8 ovarian
OVCAR-5 ovarian = system: OVCAR-5 ovarian
OVCAR-4 ovarian = system: OVCAR-4 ovarian
SK-OV-3 ovarian = system: SK-OV-3 ovarian
IGROV1 ovarian = system: IGROV1 ovarian
OVCAR-3 ovarian = system: OVCAR-3 ovarian
HS 578T breast = system: HS 578T breast
NCI/ADR-RES ovarian = system: NCI/ADR-RES ovarian
T-47D breast = system: T-47D breast
BT-549 breast = system: BT-549 breast
MDA-MB-435 melanoma = system: MDA-MB-435 melanoma
SW-620 colon = system: SW-620 colon
MCF7 breast = system: MCF7 breast
HCT-116 colon = system: HCT-116 colon
HCC-2998 colon = system: HCC-2998 colon
KM12 colon = system: KM12 colon
MDA-MB-468 breast = system: MDA-MB-468 breast

Measured: growth

O=C(/C=C/Nc1ccc(F)cc1F)c1ccc2c(c1)Nc1ccccc1S2
active: MDA-MB-435 melanoma 9.72%
inactive: SR leukemia 31.7% | RPMI-8226 leukemia 78.2% | OVCAR-8 ovarian 64.6% | OVCAR-5 ovarian 86.8% | OVCAR-4 ovarian 68.2% | SK-OV-3 ovarian 95.2% | IGROV1 ovarian 77.9% | OVCAR-3 ovarian 100% | HS 578T breast 63% | NCI/ADR-RES ovarian 57.1% | T-47D breast 80.1% | BT-549 breast 85.7% | SW-620 colon 55.1% | MCF7 breast 37.9% | HCT-116 colon 58.6% | HCC-2998 colon 79.7% | KM12 colon 51.6% | MDA-MB-468 breast 41.9%

Cc1ccc2nc(COc3ccc(C(=O)NNC(=S)NCCc4ccccc4)cc3)[nH]c2c1
active: OVCAR-4 ovarian -4.14%
inactive: SR leukemia 88.2% | RPMI-8226 leukemia 87.7% | OVCAR-8 ovarian 13.1% | OVCAR-5 ovarian 88.9% | SK-OV-3 ovarian 83.4% | IGROV1 ovarian 52.9% | OVCAR-3 ovarian 105% | HS 578T breast 41.1% | NCI/ADR-RES ovarian 75.4% | T-47D breast 74% | BT-549 breast 105% | MDA-MB-435 melanoma 98.5% | SW-620 colon 96.3% | MCF7 breast 50.5% | HCT-116 colon 57.3% | HCC-2998 colon 73.9% | KM12 colon 63.4%

COc1cc2oc(-c3cccc(C(=O)Nc4ccc(Cl)cc4)c3)cc(=O)c2c(OCCNC(=O)CNC(=O)OC(C)(C)C)c1OC
inactive: SR leukemia 37.5% | RPMI-8226 leukemia 29.4% | OVCAR-8 ovarian 48% | OVCAR-5 ovarian 67.8% | OVCAR-4 ovarian 65.8% | SK-OV-3 ovarian 92.7% | IGROV1 ovarian 50.9% | OVCAR-3 ovarian 98.3% | HS 578T breast 62.8% | NCI/ADR-RES ovarian 50.6% | T-47D breast 59% | BT-549 breast 51.2% | MDA-MB-435 melanoma 66.7% | SW-620 colon 110% | MCF7 breast 42% | HCT-116 colon 41.6% | HCC-2998 colon 102% | KM12 colon 48.6%

O=C(NO)c1ccc(CNC(=O)[C@H]2Cc3c([nH]c4ccccc34)[C@H](c3ccccc3)N2)cc1
inactive: SR leukemia 23.8% | RPMI-8226 leukemia 15.1% | OVCAR-8 ovarian 24.7% | OVCAR-5 ovarian 15.3% | OVCAR-4 ovarian 53.7% | IGROV1 ovarian 46.9% | OVCAR-3 ovarian 22.7% | HS 578T breast 17.3% | NCI/ADR-RES ovarian 63% | BT-549 breast 55.4% | MCF7 breast 14.4% | HCT-116 colon 10.1% | HCC-2998 colon 16.9% | KM12 colon 31.1%
active: SK-OV-3 ovarian -3.43% | T-47D breast -17.7% | MDA-MB-435 melanoma 5.21% | SW-620 colon -43.7% | MDA-MB-468 breast -6.19%

CC(=O)c1ccc(Nc2nc(SCCC(C)C)nc(-c3ccc(F)cc3)c2C#N)cc1
inactive: SR leukemia 64.9% | RPMI-8226 leukemia 81.7% | OVCAR-5 ovarian 53.4% | SK-OV-3 ovarian 98.7% | IGROV1 ovarian 16% | OVCAR-3 ovarian 19% | HS 578T breast 32% | NCI/ADR-RES ovarian 23.9% | T-47D breast 68.3% | BT-549 breast 56.7% | MDA-MB-435 melanoma 73.8% | SW-620 colon 68.5% | MCF7 breast 59.6% | HCT-116 colon 22% | HCC-2998 colon 83.4% | KM12 colon 81.8%
active: OVCAR-8 ovarian 8.35% | OVCAR-4 ovarian -6.74%

Cc1ccn2c(C(=O)c3ccccc3)cc(-c3cc(-c4ccc(N(C)C)cc4)c(C#N)c(N)n3)c2c1
inactive: SR leukemia 75.9% | RPMI-8226 leukemia 82.5% | OVCAR-8 ovarian 15.1% | OVCAR-5 ovarian 83.4% | OVCAR-4 ovarian 45.5% | SK-OV-3 ovarian 65.2% | IGROV1 ovarian 86.3% | OVCAR-3 ovarian 58.2% | HS 578T breast 33.2% | NCI/ADR-RES ovarian 50.8% | T-47D breast 63.6% | BT-549 breast 58.1% | MDA-MB-435 melanoma 78.8% | SW-620 colon 69.7% | MCF7 breast 54.3% | HCT-116 colon 63.4% | HCC-2998 colon 92% | KM12 colon 74%

CC(=O)Nc1ccc(-c2cn(-c3cccc(C(=O)Nc4ccc(F)c(C(F)(F)F)c4)c3)nn2)cn1
inactive: SR leukemia 34.6% | RPMI-8226 leukemia 66.6% | OVCAR-5 ovarian 89.1% | OVCAR-4 ovarian 13.5% | SK-OV-3 ovarian 90.8% | IGROV1 ovarian 43.2% | OVCAR-3 ovarian 24.9% | NCI/ADR-RES ovarian 86.3% | T-47D breast 88.2% | BT-549 breast 103% | MDA-MB-435 melanoma 59.7% | HCT-116 colon 14.7% | HCC-2998 colon 62% | KM12 colon 28.4%
active: OVCAR-8 ovarian 2.67% | HS 578T breast 7.97% | SW-620 colon -8.11% | MCF7 breast 4.2%

COc1ccc(-c2ccc(SCC(=O)Nc3ccc(C#N)cc3)nn2)cc1
inactive: SR leukemia 89.2% | RPMI-8226 leukemia 91% | OVCAR-8 ovarian 88.8% | OVCAR-5 ovarian 101% | OVCAR-4 ovarian 83.8% | SK-OV-3 ovarian 91.6% | IGROV1 ovarian 88.4% | OVCAR-3 ovarian 121% | HS 578T breast 67.8% | NCI/ADR-RES ovarian 83.7% | T-47D breast 79.5% | BT-549 breast 88.6% | MDA-MB-435 melanoma 98.8% | SW-620 colon 102% | MCF7 breast 88.8% | HCT-116 colon 87% | HCC-2998 colon 104% | KM12 colon 99.9% | MDA-MB-468 breast 88.1%

CN1C(=O)N(C)C2SC(N/N=C/c3ccccc3F)=NC21 (stereo unspecified)
active: OVCAR-3 ovarian 6.19% | MDA-MB-435 melanoma -16.6%
inactive: SR leukemia 16.4% | RPMI-8226 leukemia 90.9% | OVCAR-8 ovarian 88.4% | OVCAR-5 ovarian 86.7% | OVCAR-4 ovarian 92.7% | SK-OV-3 ovarian 88% | IGROV1 ovarian 56.6% | HS 578T breast 85.6% | NCI/ADR-RES ovarian 30.6% | T-47D breast 64.3% | BT-549 breast 45.4% | SW-620 colon 47.4% | MCF7 breast 32% | HCT-116 colon 37.5% | HCC-2998 colon 88.5% | KM12 colon 45.2%

CC(C)C1=C[C@@]23CC[C@@H]4[C@](C)(CCC[C@]4(C)C(=O)NCc4ccccc4)[C@H]2C[C@@H]1[C@H]1C(=O)OC(=O)[C@H]13
inactive: RPMI-8226 leukemia 24.7% | OVCAR-8 ovarian 42.7% | OVCAR-5 ovarian 93.6% | OVCAR-4 ovarian 49.8% | SK-OV-3 ovarian 74.5% | IGROV1 ovarian 31.1% | OVCAR-3 ovarian 42% | HS 578T breast 44.6% | NCI/ADR-RES ovarian 37.4% | T-47D breast 56% | BT-549 breast 69.6% | MDA-MB-435 melanoma 49.6% | SW-620 colon 54.2% | MCF7 breast 13.2% | HCT-116 colon 23.1% | HCC-2998 colon 53.8% | KM12 colon 24.9% | MDA-MB-468 breast 41.5%
active: SR leukemia 6.39%

CC(=O)Nc1ccc(-n2cnc3cc(-c4ccc(NS(C)(=O)=O)cc4)ccc32)cc1
inactive: SR leukemia 21.8% | RPMI-8226 leukemia 55.8% | OVCAR-8 ovarian 66.9% | OVCAR-5 ovarian 79.3% | OVCAR-4 ovarian 60% | SK-OV-3 ovarian 87.9% | IGROV1 ovarian 36.4% | OVCAR-3 ovarian 63.1% | HS 578T breast 57.9% | NCI/ADR-RES ovarian 70.5% | T-47D breast 63.2% | BT-549 breast 75.4% | MDA-MB-435 melanoma 51.7% | SW-620 colon 71.5% | MCF7 breast 16.8% | HCT-116 colon 33.9% | HCC-2998 colon 21.5% | KM12 colon 39.8%

CCOC(=O)C1=C(N)N(c2ccc(C)cc2)C2=C(C(=O)CC(C)(C)C2)C1c1ccccc1OC (stereo unspecified)
inactive: SR leukemia 92.1% | RPMI-8226 leukemia 96.2% | OVCAR-8 ovarian 110% | OVCAR-5 ovarian 104% | OVCAR-4 ovarian 108% | SK-OV-3 ovarian 103% | IGROV1 ovarian 98.6% | OVCAR-3 ovarian 118% | HS 578T breast 102% | NCI/ADR-RES ovarian 99.7% | T-47D breast 97.8% | BT-549 breast 95.7% | MDA-MB-435 melanoma 111% | SW-620 colon 105% | MCF7 breast 93.5% | HCT-116 colon 103% | HCC-2998 colon 106% | KM12 colon 108%

Cc1cc(C)nc(/N=C(\N)Nc2ccc(S(=O)(=O)Nc3nc(C)cc(C)n3)cc2)n1
inactive: SR leukemia 99.8% | RPMI-8226 leukemia 98.9% | OVCAR-8 ovarian 107% | OVCAR-5 ovarian 119% | OVCAR-4 ovarian 111% | SK-OV-3 ovarian 106% | IGROV1 ovarian 106% | OVCAR-3 ovarian 112% | HS 578T breast 103% | NCI/ADR-RES ovarian 110% | T-47D breast 100% | BT-549 breast 117% | MDA-MB-435 melanoma 109% | SW-620 colon 109% | MCF7 breast 95.1% | HCT-116 colon 110% | HCC-2998 colon 113% | KM12 colon 111%

COc1cccc2nc(Nc3cccc(NC(=O)c4ccc(CN5CCCN(C)CC5)c(C(F)(F)F)c4)c3)ccc12
active: SR leukemia -27.1% | RPMI-8226 leukemia -39.4% | OVCAR-8 ovarian -69.3% | OVCAR-5 ovarian -100% | OVCAR-4 ovarian -84.4% | SK-OV-3 ovarian -72.8% | IGROV1 ovarian -85.2% | OVCAR-3 ovarian -58.6% | HS 578T breast -61.7% | NCI/ADR-RES ovarian -77.9% | T-47D breast -55.9% | BT-549 breast -92.5% | MDA-MB-435 melanoma -100% | SW-620 colon -97.5% | MCF7 breast -90% | HCT-116 colon -64.7% | HCC-2998 colon -96.6% | KM12 colon -63.9% | MDA-MB-468 breast -87.9%

Cc1ccc(-c2cc(C(=O)N=Nc3c(O)[nH]c4ccc(Br)cc34)c3ccccc3n2)cc1
inactive: SR leukemia 10.4% | RPMI-8226 leukemia 60.8% | OVCAR-8 ovarian 56.5% | OVCAR-5 ovarian 99.7% | OVCAR-4 ovarian 71.9% | SK-OV-3 ovarian 107% | IGROV1 ovarian 52.9% | OVCAR-3 ovarian 79.2% | HS 578T breast 67.5% | NCI/ADR-RES ovarian 55% | T-47D breast 75.2% | BT-549 breast 86.3% | MDA-MB-435 melanoma 45.1% | SW-620 colon 34.1% | MCF7 breast 28.5% | HCT-116 colon 27.4% | HCC-2998 colon 45.5% | KM12 colon 49.1% | MDA-MB-468 breast 31.2%
